The values below come from PubChem BioAssay AID1210 (NMMLSC, 2008).

The target of this assay is Estrogen receptor beta (Homo sapiens) (UniProt Q92731). The assay is described as follows: ERbeta ligand binders by competition, primary screen, cell-based, Cos7 ERbeta-GFP, flow cytometry (AID 1210).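 Further: 0% = DMSO vehicle wells and 100% = complete loss of labeled estradiol signal.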 Conditions: fluorescent estrogen binding, stronger effect = higher value.
The mark [1] stands for this setting: ligand binding inhibition, at 0.1 µM.

Active and inactive are the calls of the source.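 How the source made its calls: active means blocks over 70% of labeled estradiol binding at 10 µM, or over a set limit at 100 nM; inactive means the rest.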

Estrogen receptor beta (Homo sapiens), sequence (Q92731 whole entry, looked up): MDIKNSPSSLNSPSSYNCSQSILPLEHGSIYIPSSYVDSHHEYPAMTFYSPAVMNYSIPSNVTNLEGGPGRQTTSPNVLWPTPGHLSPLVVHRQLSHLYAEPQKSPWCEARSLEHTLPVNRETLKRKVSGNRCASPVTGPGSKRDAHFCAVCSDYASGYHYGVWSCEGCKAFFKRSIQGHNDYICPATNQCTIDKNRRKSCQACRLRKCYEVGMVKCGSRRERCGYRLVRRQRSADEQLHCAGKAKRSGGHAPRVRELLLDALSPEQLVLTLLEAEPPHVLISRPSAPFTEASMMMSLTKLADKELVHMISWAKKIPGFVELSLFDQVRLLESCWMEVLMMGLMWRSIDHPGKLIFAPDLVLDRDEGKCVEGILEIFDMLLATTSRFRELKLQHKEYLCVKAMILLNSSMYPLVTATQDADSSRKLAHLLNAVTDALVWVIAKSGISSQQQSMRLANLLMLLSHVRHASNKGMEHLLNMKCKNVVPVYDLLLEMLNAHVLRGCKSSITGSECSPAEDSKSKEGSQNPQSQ

For the compound `O=C(CSc1nnc(-c2ccc(O)cc2)n1Cc1ccccc1)NNC(=O)c1ccc(Br)cc1`, the inhibition was 31% (inactive) (at 10 µM) and 30% under setting [1].
For the compound `CCn1c(SCC(=O)N2CCOCC2)nc2oc3c(Cl)cc(Cl)cc3c(=O)c2c1=O`, the inhibition runs as follows: (at 10 µM) 56% (inactive); under setting [1], 1%.
With `COc1ccc(-c2ccc(=O)[nH]n2)cc1`, the inhibition by setting is: (at 10 µM) 0% (inactive); under setting [1], 16%.
As to `CC(=O)c1ccc(NC(=S)N2CCCC(CO)C2)cc1` (stereo not given), the inhibition by setting is: (at 10 µM) 49% (inactive); under setting [1], 13%.
As for `COc1cc2cc(C(c3nnnn3C3CCCC3)N3CCc4ccccc43)c(=O)[nH]c2cc1OC` (stereo not given), the inhibition is, setting by setting: (at 10 µM) 37% (inactive); under setting [1], 25%.
`COc1ccc(C2Nc3ccccc3C(=O)N2c2ccc(F)cc2)cc1CSc1ccccn1` (stereo not given): the inhibition was 6% (inactive) (at 10 µM) and 30% under setting [1].
Consider `C=CCn1c(=O)c(C#N)cc2c(=O)n3ccccc3nc21`, for which the inhibition by setting is: (at 10 µM) 39% (inactive); under setting [1], 22%.
In the case of `O=C(O)C1Nc2c(O)cccc2C2C=CCC12` (stereo not given), the inhibition reads like this: (at 10 µM) 0% (inactive); under setting [1], 4%.
As for `O=C(O)c1ccc(NS(=O)(=O)c2ccc3c(c2)C2C=CCC2C(c2ccccc2F)N3)cc1` (stereo not given), the inhibition is 7% (inactive) (at 10 µM) and 9% under setting [1].
Turning to `O=c1cc(-c2ccco2)oc2c1ccc1ccccc12`, the inhibition (at 10 µM) was 49% (inactive) and the inhibition under setting [1] turned out to be 22%.
Take `O=c1cc(O)c2sc(Nc3ccc(F)cc3)nc2[nH]1`: the inhibition is 8% (inactive) (at 10 µM) and 9% under setting [1].
Regarding `O=C1Nc2ccccc2SC(c2ccccc2)C1O` (stereo not given), the inhibition was 56% (inactive) (at 10 µM) and 26% under setting [1].
Take `Cc1nc(-c2ccc(O)c(O)c2)cs1`: the inhibition reads like this: (at 10 µM) 31% (inactive); under setting [1], 4%.
For `Nc1ccc(-c2cc(-c3cccc(N)c3)nc(-c3ccccc3)n2)cc1`, the inhibition was 39% (inactive) (at 10 µM) and 27% under setting [1].
Turning to `Cc1cccc(N2CSC3=C(C#N)C(c4ccc(C)o4)CC(=O)N3C2)c1` (stereo not given), the inhibition (at 10 µM) is 35% (inactive) and the inhibition under setting [1] was 21%.
